The values that follow come from PubChem BioAssay.

Calls of active or inactive are those of the source.

This assay in a line: PSAC antagonists in infected red cells, primary screen, cell-based, P. falciparum Indochina, OD700, 1 h (AID 1154). The note with it: P. falciparum Indochina infected RBC osmotic lysis, higher = more signal, called active from +8 up or from −8 down.
As to `O=C1C2C=CC(C(O)Cc3ccccc3)N(n3cnnc3)C2C(=O)N1Cc1ccccc1` (stereo not given), the z-score is 1.78 (inactive).
Take `CCCC[C@@H]1C[C@H]1[C@@H](NC(=O)c1ccco1)c1ccc(-c2ccccc2)cc1`: the z-score is -0.38 (inactive).
Regarding `C[C@@]1([C@@H](NC(=O)c2ccc(-c3ccccc3)cc2)c2ccc(Cl)cc2)C[C@H]1C1CCCCC1`, the z-score was 15.8 (active).
`COC(=O)c1c(CC[C@@H](CO)NC(=O)NCCn2cc(C3(O)CCCC3)nn2)oc(C(C)=O)c1C(=O)OC`: the z-score was 2.06 (inactive).
In the case of `CC1(C)C2C=C(C(O)C3C=CC4C(=O)NC(=O)C4N3Nc3ccc(Cl)cc3Cl)C[C@@H]1C2` (stereo not given in full), the z-score was 3.33 (inactive).
As for `NC(=O)NCC#Cc1ccc2c(c1)[C@]1(C(=O)N2)[C@H](C(=O)Nc2nc3ccccc3s2)[C@H]2C(=O)O[C@H](c3ccccc3)[C@H](c3ccccc3)N2[C@@H]1c1ccccc1OCCO`, the figure is 1.39 (inactive); as for `COC(=O)[C@@]1(Cc2ccc(F)cc2)[C@H]2c3cc(C(=O)N(C)C)n(Cc4cc(F)c(F)c(F)c4)c3C[C@H]2CN1C(=O)c1ccccc1`, 4.21 (inactive); as for `[N-]=[N+]=NCc1ccccc1[C@@H]1OC(c2ccc(OCCCO)cc2)=N[C@]1(Cc1ccccc1)C(=O)NCC(O)CO` (stereo not given in full), 13.5 (active).
The figure for `COc1cc2c(cc1OC)CN(C(=O)[C@@H]1[C@H]3C(=O)O[C@H](c4ccccc4)[C@H](c4ccccc4)N3[C@H](c3ccc(O)cc3)[C@@]13C(=O)Nc1ccccc13)CC2` is 1.32 (inactive).
For the compound `[N-]=[N+]=Nc1ccccc1[C@H]1OC(c2ccc(OCCCO)cc2)=N[C@@]1(CCS(=O)(=O)c1ccccc1)C(=O)NCC(O)CO` (stereo not given in full), the z-score is 29.7 (active).
As to `O=C1NC(=O)C2C1C=CC(C(O)c1cccs1)N2Nc1ccc(Cl)cc1Cl` (stereo not given), the z-score was 2.33 (inactive).
For `C=CCNC(=O)[C@H]1[C@@H]2C(=O)O[C@@H](c3ccccc3)[C@@H](c3ccccc3)N2[C@@H](c2ccccc2OCCO)[C@]12C(=O)Nc1ccc(C#CCCO)cc12`, the z-score is 9.4 (active).
As for `CC(C)C(CO)N1C(=O)[C@@H]2C3C(=O)OCCC/C=C\[C@H]3OC23C=CCN(CCN2CCOCC2)C(=O)[C@@H]13` (stereo not given in full), the figure is 0.81 (inactive).
As for `CC(=O)n1cc(C(O)C2C=CC3C(=O)N(c4ccccc4)C(=O)C3N2Nc2ccc([N+](=O)[O-])cc2)c2ccccc21` (stereo not given), the z-score is 17 (active).
As for `CCOC(=O)C[C@H]1[C@H](OC(=O)c2ccc(C(=O)c3ccccc3)cc2)[C@@H](NC(=O)c2ccc3ccccc3n2)c2cc(OCCCO)ccc2N1C(=O)c1ccccc1`, the figure is 0.839 (inactive); as for `COc1ccc(C#Cc2ccc3c(c2)[C@]2(C(=O)N3)[C@H](C(=O)NC[C@H](O)c3ccccc3)[C@H]3C(=O)O[C@H](c4ccccc4)[C@H](c4ccccc4)N3[C@@H]2c2ccc(O)cc2)cc1`, -0.476 (inactive).
As for `N#Cc1ccc(NN2C(C(O)C(c3ccccc3)c3ccccc3)C=CC3C(=O)N(c4ccccc4)C(=O)C32)cc1` (stereo not given), the figure is 5.66 (inactive).
As for `Cc1ccccc1C(O)C1C=CC2C(=O)N(c3ccccc3)C(=O)C2N1Nc1ccc(C(C)C)cc1` (stereo not given), the figure is 1.85 (inactive).
Regarding `CO[C@H]1O[C@H](CO)[C@@H](OC(=O)Nc2cccc(F)c2)[C@H](OC(=O)Nc2ccccc2)[C@@H]1OC(=O)Nc1ccccc1`, the z-score is 8.61 (active).
As to `C=CCOC(=O)[C@H]1[C@@H]2C(=O)O[C@@H](c3ccccc3)[C@@H](c3ccccc3)N2[C@@H](c2ccc(OCCOC(=O)[C@H]3C[C@H]4C(=O)N[C@@H](CCCCNC(C)=O)C(=O)N4[C@H]3c3ccc(O)cc3)cc2)[C@]12C(=O)Nc1ccc(I)cc12`, the z-score is -0.858 (inactive).
In the case of `Cc1nc2cc(Br)ccc2c(=O)o1`, the z-score is 0.252 (inactive).
In the case of `CCCC[C@H]1OB(O)C[C@H]2C1=C(COC)Cn1c(=O)n(-c3ccccc3)c(=O)n12`, the z-score is 0.43 (inactive).
As for `COc1ccc([Si](C)(C)[C@@H]2[C@@H](CCO)O[C@]3(C(=O)N(Cc4ccc(N(C=O)c5ccccc5)cc4)c4ccccc43)[C@H]2C)cc1`, the figure is 4.33 (inactive).
With `CC(C)[Si](C#Cc1ccc(Oc2ccccc2)cc1)(O[Si](C#Cc1ccc(Oc2ccccc2)cc1)(C(C)C)C(C)C)C(C)C`, the z-score is 2.62 (inactive).
Turning to `CN1C=C(C(=O)OCCS(C)(=O)=O)C(C(=O)OCCS(C)(=O)=O)=CC(c2ccc(CO)cc2)=CC1C1CC1` (stereo not given), the z-score was 11.3 (active).
For the compound `COc1ccc(CCNC(=O)[C@@]2(Sc3ccc(C)cc3)CC(=O)N(C(C)C)[C@@H]2c2ccc(CO)cc2I)cc1`, the z-score was 5.56 (inactive).
Take `CC1(C)[C@@H]2CC(C(O)C3C=CC4C(=O)N(c5ccccc5)C(=O)C4N3Nc3ccc([N+](=O)[O-])cc3)=C[C@H]1C2` (stereo not given in full): the z-score was 14.3 (active).
Regarding `NC(=O)NCC#Cc1ccc2c(c1)[C@]1(C(=O)N2)[C@H](c2ccccc2OCCO)N2[C@H](c3ccccc3)[C@H](c3ccccc3)OC(=O)[C@H]2[C@@H]1C(=O)Nc1nc2ccccc2s1`, the z-score is 1.19 (inactive).
With `COC(=O)C(CC#Cc1ccc2c(c1)[C@]1(C(=O)N2)[C@H](C(=O)Nc2nc3ccccc3s2)[C@H]2C(=O)O[C@H](c3ccccc3)[C@H](c3ccccc3)N2[C@@H]1c1ccc(O)cc1)C(=O)OC`, the z-score is 1.14 (inactive).
Consider `C=CCC(OC(C)=O)[C@@H]1[C@@H](N(Cc2ccc(-c3cccc(C(F)(F)F)c3)o2)C(=O)c2ccc(C)cc2)c2cc(OCCCO)ccc2N1C(=O)Cc1ccc2ccccc2c1` (stereo not given in full), for which the z-score is 1.05 (inactive).
On to `O=C1O[C@H](c2ccccc2)[C@H](c2ccccc2)N2[C@H]1[C@@H](C(=O)N1CCCCCCC1)[C@]1(C(=O)Nc3ccc(C#CC4=CCCCC4)cc31)[C@H]2c1ccc(OCCO)cc1`, for which the z-score was 10.2 (active).
Take `CCCCCN1CC=CC23O[C@@H]4C=CCCOC(=O)C4[C@H]2C(=O)N(CCCCCO)[C@@H]3C1=O` (stereo not given in full): the z-score was 1.73 (inactive).
Regarding `COCCCNC(=O)[C@]1(CCC(=O)OC(C)(C)C)N=C(c2ccc(OCCCO)cc2)O[C@@H]1c1ccccc1CN=[N+]=[N-]`, the z-score was 26.3 (active).
Take `O=C1c2ccccc2[C@](Cc2ccccc2I)(C(=O)NCCN2CCOCC2)[C@H](c2ccc(CO)cc2)N1C1CCCCC1`: the z-score is 3.66 (inactive).
The figure for `COc1ccc([Si](C)(C)[C@H]2[C@H](CCO)O[C@@]3(C(=O)N(Cc4ccc(N(C=O)c5ccccc5)cc4)c4ccccc43)[C@@H]2C)cc1` is 17.5 (active).
